Data: PubChem BioAssay (NCATS)
Records with an inconclusive call do not appear. Active and inactive are the calls of the source. Unless noted, the call rests on the fitted dose curve.

Key:
[1] = qHTS for Inhibitors of the Functional Ribonucleoprotein Complex (vRNP) of Lassa (LASV) Arenavirus: LASV Primary Screen - GLuc reporter signal (AID 1347082; calls by dose curve; tested in HEK293 reporter line; further: nearly all actives have a fitted effect of over 60% in size); details: LASV minigenome vRNP, Gaussia luciferase reporter; series mostly up to 57.5 µM
[2] = qHTS for Inhibitors of the Functional Ribonucleoprotein Complex (vRNP) of Lassa (LASV) Arenavirus: Viability assay - alamar blue signal for LASV Primary Screen (AID 1347083; calls by dose curve; tested in HEK293 reporter line; further: nearly all actives have a fitted effect of over 80% in size); details: cell viability, alamar blue fluorescence (LASV minigenome counter-screen); series mostly up to 57.5 µM
[3] = qHTS for Inhibitors of the Functional Ribonucleoprotein Complex (vRNP) of Lymphocytic Choriomeningitis Arenaviruses (LCMV): Viability assay - alamar blue signal for LCMV Primary Screen (AID 1347085; calls by dose curve; tested in HEK293 reporter line; further: nearly all actives have a fitted effect of over 80% in size); details: alamar blue viability counter-screen, LCMV vRNP screen cells; series mostly up to 57.5 µM
[4] = target: Nucleoprotein (Lymphocytic choriomeningitis virus (strain Armstrong)) (UniProt P09992); assay: qHTS for Inhibitors of the Functional Ribonucleoprotein Complex (vRNP) of Lymphocytic Choriomeningitis Arenaviruses (LCMV): LCMV Primary Screen - GLuc reporter signal (AID 1347086); details: LCMV minigenome vRNP cell assay, Gaussia luciferase reporter; series mostly up to 57.5 µM; further: nearly all actives have a fitted effect of over 70% in size
Nucleoprotein (Lymphocytic choriomeningitis virus (strain Armstrong)), sequence (P09992 whole entry, looked up): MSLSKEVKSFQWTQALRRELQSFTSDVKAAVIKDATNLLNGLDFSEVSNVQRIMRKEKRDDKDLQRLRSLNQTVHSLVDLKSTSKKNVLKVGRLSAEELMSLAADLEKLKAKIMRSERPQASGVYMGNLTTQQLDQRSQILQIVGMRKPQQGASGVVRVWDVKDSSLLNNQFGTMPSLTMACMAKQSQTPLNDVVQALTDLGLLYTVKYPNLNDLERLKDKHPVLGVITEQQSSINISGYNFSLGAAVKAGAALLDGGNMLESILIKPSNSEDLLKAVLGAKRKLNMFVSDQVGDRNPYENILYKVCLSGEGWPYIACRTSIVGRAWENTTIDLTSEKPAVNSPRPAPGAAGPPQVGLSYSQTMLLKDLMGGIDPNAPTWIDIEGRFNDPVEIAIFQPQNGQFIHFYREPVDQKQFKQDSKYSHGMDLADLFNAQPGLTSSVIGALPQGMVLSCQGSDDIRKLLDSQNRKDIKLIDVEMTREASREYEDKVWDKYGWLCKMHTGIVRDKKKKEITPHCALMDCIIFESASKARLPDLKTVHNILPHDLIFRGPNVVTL
On the % scale 0 is the no-effect control and ±100 the full control effect; potency means the concentration at half of the fitted maximal effect.

COC(=O)C1=C(C)NC(C)=C(C(=O)OCC(C)=O)C1c1ccccc1[N+](=O)[O-] (centres undefined)
inactive: Potency [1] | Potency [2] | Potency [3] | Potency [4]

COc1nccnc1NS(=O)(=O)c1ccc(N)cc1
inactive: Potency [1] | Potency [2] | Potency [3] | Potency [4]

CCN(Cc1ccncc1)C(=O)C(CO)c1ccccc1 (centres undefined)
inactive: Potency [1] | Potency [2] | Potency [3] | Potency [4]

Cc1noc(NS(=O)(=O)c2ccc(N)cc2)c1C
inactive: Potency [1] | Potency [2] | Potency [3] | Potency [4]

O=C(Nc1ccc(Cl)c(Cl)c1)C1CC1
inactive: Potency [1] | Potency [2] | Potency [3] | Potency [4]

O=C(CCOCCOCCOCCOCCC(=O)Nc1c(I)cc(I)c(C(=O)O)c1I)Nc1c(I)cc(I)c(C(=O)O)c1I
inactive: Potency [1] | Potency [2] | Potency [3] | Potency [4]

CN(C)CCOC(=O)COc1ccc(Cl)cc1
inactive: Potency [1] | Potency [2] | Potency [3] | Potency [4]

CN1CCN(N)CC1
inactive: Potency [1] | Potency [2] | Potency [3] | Potency [4]

Oc1ccc(Cl)c2cccnc12
inactive: Potency [1] | Potency [2] | Potency [3] | Potency [4]

O=C(CO)[C@@H](O)[C@H](O)[C@@H](O)CO
inactive: Potency [1] | Potency [2] | Potency [3] | Potency [4]

O=c1[nH]c(=O)n([C@H]2CCCO2)cc1F
inactive: Potency [1] | Potency [2] | Potency [3] | Potency [4]

COC(=O)c1cc(Cl)ccc1NS(=O)(=O)C(F)(F)F
inactive: Potency [1] | Potency [2] | Potency [3] | Potency [4]

Cc1ccc(Cl)c(Nc2ccccc2C(=O)O)c1Cl
inactive: Potency [1] | Potency [2] | Potency [3] | Potency [4]

CO[C@@]1(NC(=O)C(C(=O)O)c2ccc(O)cc2)C(=O)N2C(C(=O)O)=C(CSc3nnnn3C)CO[C@@H]21 (some centres undefined)
inactive: Potency [1] | Potency [2] | Potency [3] | Potency [4]

COc1cc(/C=C/C(N)=O)cc(OC)c1OC
inactive: Potency [1] | Potency [2] | Potency [3] | Potency [4]

C[C@]12C=CC(=O)C=C1CC[C@@H]1[C@@H]2[C@@H](O)C[C@@]2(C)[C@H]1CC[C@]2(O)C(=O)CO
inactive: Potency [1] | Potency [2] | Potency [3] | Potency [4]

CC(C)(Oc1ccc(Cl)cc1)C(=O)O
inactive: Potency [1] | Potency [2] | Potency [3] | Potency [4]

O=[N+]([O-])c1ccc(/C=N\O)o1
inactive: Potency [1] | Potency [2] | Potency [3] | Potency [4]

N[C@@H](COP(=O)(O)O)C(=O)O
inactive: Potency [1] | Potency [2] | Potency [3] | Potency [4]

Cc1cc2c(cc1CC(=O)c1sccc1S(=O)(=O)Nc1onc(C)c1Cl)OCO2
inactive: Potency [1] | Potency [2] | Potency [3] | Potency [4]

CC(=O)N(c1onc(C)c1C)S(=O)(=O)c1ccc(N)cc1
inactive: Potency [1] | Potency [2] | Potency [3] | Potency [4]

CC(C)(Oc1ccc(C2CC2(Cl)Cl)cc1)C(=O)O (centres undefined)
inactive: Potency [1] | Potency [2] | Potency [3] | Potency [4]

NC(=O)NC1NC(=O)NC1=O (centres undefined)
inactive: Potency [1] | Potency [2] | Potency [3] | Potency [4]

Cn1c(=O)c2[nH]cnc2n(C)c1=O
inactive: Potency [1] | Potency [2] | Potency [3] | Potency [4]

Nc1ccc(/C=C/c2ccc(N)cc2S(=O)(=O)O)c(S(=O)(=O)O)c1
inactive: activity change, negative = inhibition [1] -2.51% [at 0.757 µM] | activity change, negative = reduced viability [2] 3.69% [at 0.757 µM] | activity change, negative = lower viability [3] 0.0811% [at 0.757 µM] | activity change, negative = inhibition [4] 15.6% [at 0.757 µM]

COc1cc(C(=O)OC(COCCC(C)C)CN2CCOCC2)cc(OC)c1OC (centres undefined)
inactive: Potency [1] | Potency [2] | Potency [3] | Potency [4]

Nc1cc(C(Cl)=C(Cl)Cl)c(S(N)(=O)=O)cc1S(N)(=O)=O
inactive: Potency [1] | Potency [2] | Potency [4]

CN(C)c1ccc2nc3ccc(=[N+](C)C)cc-3sc2c1
active: Potency [1] 9680 nM | Potency [3] 24300 nM | Potency [4] 6850 nM

Cc1cccc(C)c1OCC(=O)N[C@@H](Cc1ccccc1)[C@@H](O)C[C@H](Cc1ccccc1)NC(=O)[C@H](C(C)C)N1CCCNC1=O
inactive: Potency [1]
active: Potency [4] 38500 nM

N#C[C@H]1C[C@H]2C[C@@H]2N1C(=O)[C@@H](N)C12CC3CC(CC(O)(C3)C1)C2
inactive: Potency [1] | Potency [2] | Potency [4]

CC(=O)N1CCN(c2ccc(OC[C@H]3CO[C@](Cn4ccnc4)(c4ccc(Cl)cc4Cl)O3)cc2)CC1
inactive: Potency [2] | Potency [3] | Potency [4]

CO[C@H]1C[C@@H]2CC[C@@H](C)[C@@](O)(O2)C(=O)C(=O)N2CCCC[C@@H]2C(=O)O[C@H]([C@H](C)C[C@@H]2CC[C@H](OCCO)[C@H](OC)C2)CC(=O)[C@H](C)C=C(C)[C@@H](O)[C@@H](OC)C(=O)[C@H](C)C[C@H](C)C=CC=CC=C1C
active: Potency [2] 8.6 nM | Potency [3] 76.9 nM | Potency [4] 544 nM

CCCCNC(=O)NS(=O)(=O)c1ccc(N)cc1
inactive: Potency [1] | Potency [2] | Potency [3] | Potency [4]

COc1cccc2c1C(=O)c1c(O)c3c(c(O)c1C2=O)C[C@@](O)(C(=O)CO)C[C@@H]3O[C@H]1C[C@H](N)[C@@H](O)[C@H](C)O1
active: Potency [2] 1090 nM | Potency [3] 1090 nM | Potency [4] 1370 nM

COc1cc([C@@H]2c3cc4c(cc3[C@@H](O[C@@H]3O[C@@H]5CO[C@@H](c6cccs6)O[C@@H]5[C@H](O)[C@@H]3O)[C@H]3COC(=O)[C@H]23)OCO4)cc(OC)c1O
active: Potency [2] 1220 nM | Potency [3] 1720 nM

COc1cc(C(=O)NS(=O)(=O)c2ccccc2C)ccc1Cc1cn(C)c2ccc(NC(=O)OC3CCCC3)cc12
inactive: Potency [1] | Potency [2] | Potency [4]

Nc1ccc(C(=O)Nc2ccccc2N)cc1
inactive: Potency [1] | Potency [4]

O=C1CN(/N=C/c2ccc([N+](=O)[O-])o2)C(=O)N1
inactive: Potency [1] | Potency [2] | Potency [4]

COc1cc(NS(C)(=O)=O)ccc1Nc1c2ccccc2nc2ccccc12
active: Potency [2] 2510 nM | Potency [4] 5620 nM

Cc1c(N)nc([C@H](CC(N)=O)NC[C@H](N)C(N)=O)nc1C(=O)N[C@H](C(=O)N[C@H](C)[C@@H](O)[C@H](C)C(=O)N[C@H](C(=O)NCCc1nc(-c2nc(C(=O)NCCCCN=C(N)N)cs2)cs1)[C@@H](C)O)[C@@H](O[C@@H]1O[C@@H](CO)[C@@H](O)[C@H](O)[C@@H]1O[C@H]1O[C@H](CO)[C@@H](O)[C@H](OC(N)=O)[C@@H]1O)c1cnc[nH]1
inactive: Potency [1] | Potency [2] | Potency [4]

CNC(=O)c1ccccc1Sc1ccc2c(/C=C/c3ccccn3)n[nH]c2c1
inactive: Potency [1] | Potency [3] | Potency [4]

CN(C)C(=O)COC(=O)Cc1ccc(OC(=O)c2ccc(N=C(N)N)cc2)cc1
inactive: Potency [1] | Potency [4]

O=C(O)Cc1ccc(-c2ccccc2)cc1
inactive: Potency [1] | Potency [2] | Potency [4]

Cc1cc(OI)c(C(C)C)cc1-c1cc(C(C)C)c(OI)cc1C
inactive: Potency [1] | Potency [2] | Potency [3] | Potency [4]

Nc1nc(Cl)nc2c1ncn2[C@H]1C[C@H](O)[C@@H](CO)O1
active: Potency [3] 8630 nM
inactive: Potency [1]

CC(=O)OC[C@H]1O[C@@H](n2ncc(=O)[nH]c2=O)[C@H](OC(C)=O)[C@@H]1OC(C)=O
inactive: Potency [3] | Potency [4]

Cc1cc(O)c2ccccc2c1O
inactive: Potency [1] | Potency [3] | Potency [4]

O=C(O)c1c(O)c(-c2ccccc2)nc2ccccc12
inactive: Potency [1] | Potency [2] | Potency [3] | Potency [4]

CCCCCCNC(=O)n1cc(F)c(=O)[nH]c1=O
inactive: Potency [1] | Potency [4]
active: Potency [2] 43200 nM
